Compounds without any hit were thinned out: in the full panel of roughly 83,000, 20% have a hit.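 Method: cells in 96-well plates; compound added at one concentration; 48 h incubation; percent growth measured; values under 10 scored active.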 Active and inactive are the calls of the source.
Assays:
Assay in all cases: NCI-60 one-dose screen, 48 h (100 = growth as untreated, 0 = no growth, -100 = all killed)
Settings in all cases: 10 µM unless noted
NCI-H226 lung = tested on: NCI-H226 lung
NCI-H322M lung = tested on: NCI-H322M lung
HOP-62 NSCLC = tested on: HOP-62 NSCLC
NCI-H460 lung = tested on: NCI-H460 lung
HOP-92 NSCLC = tested on: HOP-92 NSCLC
NCI-H522 lung = tested on: NCI-H522 lung
A549/ATCC NSCLC = tested on: A549/ATCC NSCLC
786-0 renal = tested on: 786-0 renal
COLO 205 colon = tested on: COLO 205 colon
DU-145 prostate = tested on: DU-145 prostate
K-562 leukemia = tested on: K-562 leukemia
MALME-3M melanoma = tested on: MALME-3M melanoma
MDA-MB-231 breast = tested on: MDA-MB-231 breast
RXF 393 renal = tested on: RXF 393 renal
SF-268 CNS = tested on: SF-268 CNS
SF-295 CNS = tested on: SF-295 CNS
SF-539 CNS = tested on: SF-539 CNS
UACC-257 melanoma = tested on: UACC-257 melanoma
M14 melanoma = tested on: M14 melanoma

Measured: growth

Cc1cn2c(/C=C3/C(=O)Nc4c3ccc3ccccc43)c(C(F)(F)F)nc2s1
active: NCI-H460 lung 9.31% | NCI-H522 lung 5.27% | COLO 205 colon -49.4% | DU-145 prostate 4.07% | K-562 leukemia 8.76% | RXF 393 renal -19.3% | SF-295 CNS 7.54% | SF-539 CNS -5.73% | M14 melanoma 8.69%
inactive: NCI-H226 lung 53.5% | NCI-H322M lung 43.2% | HOP-62 NSCLC 27.2% | HOP-92 NSCLC 20.8% | A549/ATCC NSCLC 20.1% | 786-0 renal 24.8% | MALME-3M melanoma 42.4% | MDA-MB-231 breast 38.1% | SF-268 CNS 43.5% | UACC-257 melanoma 54.4%

C=C1C(=O)O[C@H]2[C@H]1CC/C(COC(=O)c1cc3cc(OC)ccc3[nH]1)=C\CC[C@@]1(C)O[C@@H]21
active: NCI-H226 lung -68.3% | NCI-H322M lung -50.8% | HOP-62 NSCLC -68.9% | NCI-H460 lung -37% | HOP-92 NSCLC -62.7% | NCI-H522 lung -91.4% | A549/ATCC NSCLC -73.9% | 786-0 renal -87.6% | COLO 205 colon -71.3% | DU-145 prostate -94.4% | K-562 leukemia 0.302% | MALME-3M melanoma -85.3% | MDA-MB-231 breast -71.6% | RXF 393 renal -95.1% | SF-268 CNS -82.8% | SF-539 CNS -93.4% | UACC-257 melanoma -89.6% | M14 melanoma -52.9%
inactive: SF-295 CNS 47.5%

O=C1OC(c2ccccc2)C(O)=C1c1ccccc1 (stereo not given)
inactive: NCI-H226 lung 100% | HOP-62 NSCLC 122% | NCI-H460 lung 113% | HOP-92 NSCLC 96.4% | NCI-H522 lung 110% | A549/ATCC NSCLC 86.6% | 786-0 renal 116% | COLO 205 colon 120% | DU-145 prostate 112% | K-562 leukemia 110% | MALME-3M melanoma 116% | MDA-MB-231 breast 104% | RXF 393 renal 111% | SF-268 CNS 96.4% | SF-295 CNS 109% | SF-539 CNS 102% | UACC-257 melanoma 95.2% | M14 melanoma 111%

O=C1C=C(O)C(=O)C(CC2=C(O)C(=O)C=C(O)C2=O)=C1O
inactive: NCI-H226 lung 102% | NCI-H322M lung 105% | HOP-62 NSCLC 104% | NCI-H460 lung 104% | HOP-92 NSCLC 109% | NCI-H522 lung 92.1% | A549/ATCC NSCLC 92% | COLO 205 colon 115% | DU-145 prostate 110% | K-562 leukemia 106% | MALME-3M melanoma 108% | MDA-MB-231 breast 95.8% | RXF 393 renal 110% | SF-268 CNS 100% | SF-539 CNS 88.5% | UACC-257 melanoma 105% | M14 melanoma 104%

N#Cc1nnn(-c2ccc(S(N)(=O)=O)cc2)c1NCC(=O)c1ccccc1
inactive: NCI-H226 lung 88.2% | NCI-H322M lung 91.2% | HOP-62 NSCLC 91.7% | NCI-H460 lung 101% | HOP-92 NSCLC 86.6% | NCI-H522 lung 83.9% | A549/ATCC NSCLC 93.3% | 786-0 renal 102% | COLO 205 colon 104% | DU-145 prostate 106% | MALME-3M melanoma 96.4% | MDA-MB-231 breast 95.1% | RXF 393 renal 113% | SF-268 CNS 93.6% | SF-295 CNS 100% | SF-539 CNS 116% | UACC-257 melanoma 88.4% | M14 melanoma 97.5%

CCOC(=O)c1cc(C(=O)c2ccc(O)c(O)c2)n2ccc(-c3ccn4c(C(=O)c5ccc(O)c(O)c5)cc(C(=O)OCC)c4c3)cc12
inactive: NCI-H226 lung 107% | NCI-H322M lung 94.3% | HOP-62 NSCLC 99.7% | NCI-H460 lung 101% | HOP-92 NSCLC 45.7% | NCI-H522 lung 82.7% | A549/ATCC NSCLC 92.3% | 786-0 renal 87% | COLO 205 colon 102% | DU-145 prostate 93.8% | MALME-3M melanoma 105% | MDA-MB-231 breast 52.6% | RXF 393 renal 86.5% | SF-268 CNS 88.5% | SF-295 CNS 102% | SF-539 CNS 92.5% | UACC-257 melanoma 100% | M14 melanoma 93.2%

C=CC(=O)Nc1cccc(Nc2nc(SC)nc(-c3cccc([N+](=O)[O-])c3)c2C#N)c1
active: HOP-92 NSCLC -19.6% | A549/ATCC NSCLC 7.62%
inactive: NCI-H226 lung 47.2% | NCI-H322M lung 74% | HOP-62 NSCLC 53.4% | NCI-H522 lung 38.7% | 786-0 renal 63.8% | COLO 205 colon 20.3% | DU-145 prostate 30% | K-562 leukemia 46.5% | MALME-3M melanoma 14.9% | MDA-MB-231 breast 52.2% | RXF 393 renal 18.5% | SF-268 CNS 74.8% | SF-295 CNS 49.7% | SF-539 CNS 76.6% | UACC-257 melanoma 49% | M14 melanoma 45%

COc1cccc(/C=C2\Oc3cc(OCCN4CCCC4)ccc3C2=O)c1
inactive: NCI-H226 lung 99.2% | NCI-H322M lung 92.7% | HOP-62 NSCLC 96.3% | NCI-H460 lung 93.8% | HOP-92 NSCLC 69.6% | NCI-H522 lung 94.5% | A549/ATCC NSCLC 99% | 786-0 renal 95.8% | COLO 205 colon 93.8% | DU-145 prostate 98.5% | MALME-3M melanoma 104% | MDA-MB-231 breast 96.3% | RXF 393 renal 97.5% | SF-268 CNS 91.8% | SF-295 CNS 105% | SF-539 CNS 88.9% | UACC-257 melanoma 111% | M14 melanoma 98.7%
active: K-562 leukemia -26.9%

O=C1/C(=C/c2ccccc2)SC(=S)N1CCc1ccc(O)cc1
inactive: NCI-H226 lung 90.2% | HOP-62 NSCLC 94% | NCI-H460 lung 99.4% | HOP-92 NSCLC 79.9% | NCI-H522 lung 54.8% | A549/ATCC NSCLC 93.6% | 786-0 renal 89.5% | COLO 205 colon 108% | DU-145 prostate 90.1% | K-562 leukemia 90.9% | MALME-3M melanoma 92.2% | MDA-MB-231 breast 87.3% | RXF 393 renal 101% | SF-268 CNS 85.3% | SF-295 CNS 97% | SF-539 CNS 90.1% | UACC-257 melanoma 98.9% | M14 melanoma 97.1%

COC(=O)c1ccc(NC(=O)c2ccc(-c3cccc([N+](=O)[O-])c3)o2)cc1
inactive: NCI-H226 lung 73.9% | HOP-62 NSCLC 107% | NCI-H460 lung 101% | HOP-92 NSCLC 94.6% | NCI-H522 lung 94.2% | A549/ATCC NSCLC 108% | 786-0 renal 103% | COLO 205 colon 108% | DU-145 prostate 110% | K-562 leukemia 105% | MALME-3M melanoma 90.3% | MDA-MB-231 breast 90.3% | RXF 393 renal 92.7% | SF-268 CNS 97.6% | SF-295 CNS 94.9% | SF-539 CNS 90.5% | UACC-257 melanoma 102% | M14 melanoma 101%

O=C(CCN1C(=O)/C(=C/c2ccc(Cl)cc2)SC1=S)NCCCN1CCOCC1
inactive: NCI-H226 lung 98.2% | HOP-62 NSCLC 101% | NCI-H460 lung 102% | HOP-92 NSCLC 102% | NCI-H522 lung 88.9% | A549/ATCC NSCLC 102% | 786-0 renal 107% | COLO 205 colon 108% | DU-145 prostate 106% | K-562 leukemia 97.8% | MALME-3M melanoma 100% | MDA-MB-231 breast 100% | RXF 393 renal 109% | SF-268 CNS 95.7% | SF-295 CNS 95.2% | SF-539 CNS 93.7% | UACC-257 melanoma 102% | M14 melanoma 103%

Source: PubChem BioAssay (NCI)
